Data as given in the OligoGym collection.

Columns and labels:
Test in all cases: pooled miR-30 sensor sort-seq; sequence = guide strand
Conditions in all cases: shRNA
FH = target: FH
FHOD1 = target: FHOD1
FGFR1 = target: FGFR1
FIZ1 = target: FIZ1
FNBP1L = target: FNBP1L
FLG = target: FLG
FLNC = target: FLNC
FMNL2 = target: FMNL2
FPGS = target: FPGS
FXN = target: FXN
FUT7 = target: FUT7
Further: reference of the scale not given here.

TTTATTAACATGATCGTTGGGA was tested. Which sensor-assay potency score (higher = more potent) (FH) did it give?
The sensor-assay potency score (higher = more potent) was 0.847.

How did the sensor-assay potency score (higher = more potent) (FHOD1) turn out when TTGTTGATGAGGGTGACCGTGT was run?
Its sensor-assay potency score (higher = more potent) is -0.769.

For ATGACTGTCAGCATCTCCCCGG, which sensor-assay potency score (higher = more potent) (FHOD1) is on record?
Its sensor-assay potency score (higher = more potent) is -0.753.

How did the sensor-assay potency score (higher = more potent) (FGFR1) turn out when TTGAACTTCACTGTCTTGGCAG was run?
Its sensor-assay potency score (higher = more potent) is 0.751.

How did the sensor-assay potency score (higher = more potent) (FH) turn out when TTCTGTCACACCTCCAATCTTA was run?
Its sensor-assay potency score (higher = more potent) is -0.00125.

How did the sensor-assay potency score (higher = more potent) (FH) turn out when TTACTTGTTGAACATAACCACT was run?
The sensor-assay potency score (higher = more potent) was -1.14.

Which sensor-assay potency score (higher = more potent) (FH) does the source give for TATTGCATTAGCAATCTTTGGA here?
The sensor-assay potency score (higher = more potent) was 0.0448.

For TTGTCGGTGGTATTAACTCCAG, which sensor-assay potency score (higher = more potent) (FGFR1) is on record?
The sensor-assay potency score (higher = more potent) was -1.38.

With TTCATCAGCTTGTTGATCCTTT as the sequence, how does the sensor-assay potency score (higher = more potent) (FH) read?
The sensor-assay potency score (higher = more potent) was 0.529.

With TCTGTCACCAGGACATTCCTGG as the sequence, how does the sensor-assay potency score (higher = more potent) (FGFR1) read?
Its sensor-assay potency score (higher = more potent) is 0.104.

How did the sensor-assay potency score (higher = more potent) (FHOD1) turn out when TAGCTTCTCAATGCCATCCTTG was run?
The sensor-assay potency score (higher = more potent) was -0.31.

TTGCTTCACACTGAGTAGGGTT was tested. Which sensor-assay potency score (higher = more potent) (FH) did it give?
The sensor-assay potency score (higher = more potent) was -0.374.

TTTACATTCATATTTGTCTGAG was tested. Which sensor-assay potency score (higher = more potent) (FH) did it give?
The sensor-assay potency score (higher = more potent) was -0.0374.

With TTTATAGTAGTCGATGTGGTGA as the sequence, how does the sensor-assay potency score (higher = more potent) (FGFR1) read?
Its sensor-assay potency score (higher = more potent) is -0.221.

Which sensor-assay potency score (higher = more potent) (FH) does the source give for TATTGCAGCAGCAATGTGCATT here?
The sensor-assay potency score (higher = more potent) was -0.245.

How did the sensor-assay potency score (higher = more potent) (FHOD1) turn out when TCTGTCTCGGTGATCATGCGTC was run?
Its sensor-assay potency score (higher = more potent) is -0.332.

AACAGCTTCTCGCACTCGGAGC was tested. Which sensor-assay potency score (higher = more potent) (FIZ1) did it give?
Its sensor-assay potency score (higher = more potent) is -1.76.

How did the sensor-assay potency score (higher = more potent) (FNBP1L) turn out when TTCTGCTACAACTTCTCGCTGT was run?
The sensor-assay potency score (higher = more potent) was 0.673.

How did the sensor-assay potency score (higher = more potent) (FLG) turn out when TTTTGAGTCATTCTTCCTGTAT was run?
Its sensor-assay potency score (higher = more potent) is -0.417.

How did the sensor-assay potency score (higher = more potent) (FLNC) turn out when TTACAGGTGATCTCTGCCTTGG was run?
Its sensor-assay potency score (higher = more potent) is -0.839.

How did the sensor-assay potency score (higher = more potent) (FLNC) turn out when TTGAGGTTGAGGTCACAGGTGC was run?
The sensor-assay potency score (higher = more potent) was -0.307.

For TTGGTGACAATAGTGAAGGTGG, which sensor-assay potency score (higher = more potent) (FLNC) is on record?
The sensor-assay potency score (higher = more potent) was 0.0613.

With TTGACTGCAGTCCACTGTGAAG as the sequence, how does the sensor-assay potency score (higher = more potent) (FLNC) read?
Its sensor-assay potency score (higher = more potent) is -1.44.

For TTGAGGTCACAGGTGCTGCCGA, which sensor-assay potency score (higher = more potent) (FLNC) is on record?
Its sensor-assay potency score (higher = more potent) is -0.595.

How did the sensor-assay potency score (higher = more potent) (FMNL2) turn out when TTATCTTTAACTTGTCGTCTTC was run?
The sensor-assay potency score (higher = more potent) was 0.239.

With TAGGTGACTTTGCATGTCCCGT as the sequence, how does the sensor-assay potency score (higher = more potent) (FLNC) read?
The sensor-assay potency score (higher = more potent) was -0.929.

For TAGAGCTTCAGGTCTCCCTTGC, which sensor-assay potency score (higher = more potent) (FLNC) is on record?
The sensor-assay potency score (higher = more potent) was 0.291.

For TTGTCGGTGATGTTGGGCCGTG, which sensor-assay potency score (higher = more potent) (FLNC) is on record?
Its sensor-assay potency score (higher = more potent) is -1.35.

How did the sensor-assay potency score (higher = more potent) (FMNL2) turn out when TTATAGAGACAGATGCTGCTAT was run?
The sensor-assay potency score (higher = more potent) was 0.344.

How did the sensor-assay potency score (higher = more potent) (FMNL2) turn out when TACAATATTAATAAACTGCATA was run?
The sensor-assay potency score (higher = more potent) was -0.855.

How did the sensor-assay potency score (higher = more potent) (FLNC) turn out when TTCAGTGACACGTCCGTGGAGG was run?
The sensor-assay potency score (higher = more potent) was -0.25.

TACTGCACTCGGTAGGTGCCGT was tested. Which sensor-assay potency score (higher = more potent) (FLNC) did it give?
Its sensor-assay potency score (higher = more potent) is -0.627.

With TTGATGGTGATGGTGTACCGGC as the sequence, how does the sensor-assay potency score (higher = more potent) (FLNC) read?
Its sensor-assay potency score (higher = more potent) is -1.25.

With TTGTCTGTCACATAGGTGTCTG as the sequence, how does the sensor-assay potency score (higher = more potent) (FLNC) read?
Its sensor-assay potency score (higher = more potent) is -0.552.

For TTGAGGTGCTCATTGCACCAGC, which sensor-assay potency score (higher = more potent) (FLNC) is on record?
Its sensor-assay potency score (higher = more potent) is -0.419.

With TAGGCTGACACCAAGCCTGGGT as the sequence, how does the sensor-assay potency score (higher = more potent) (FLNC) read?
The sensor-assay potency score (higher = more potent) was -0.0141.

How did the sensor-assay potency score (higher = more potent) (FMNL2) turn out when TTCTTCTTTTTCTTTGACCATT was run?
Its sensor-assay potency score (higher = more potent) is -1.21.

For TTTCTCTAGCTCATGAATCTTT, which sensor-assay potency score (higher = more potent) (FMNL2) is on record?
The sensor-assay potency score (higher = more potent) was -0.357.

Which sensor-assay potency score (higher = more potent) (FLNC) does the source give for TTGACGGTGAAGGTGTCGTTGT here?
Its sensor-assay potency score (higher = more potent) is -0.371.

How did the sensor-assay potency score (higher = more potent) (FLNC) turn out when TAGGACACAGTGTACGTGCCAT was run?
Its sensor-assay potency score (higher = more potent) is -0.557.

TGAACTCTGATGACACACCGGT was tested. Which sensor-assay potency score (higher = more potent) (FLNC) did it give?
Its sensor-assay potency score (higher = more potent) is 0.0555.

Which sensor-assay potency score (higher = more potent) (FMNL2) does the source give for TTCCATGAGAGCTTGTTCCTGC here?
The sensor-assay potency score (higher = more potent) was 0.908.

For TAGCTGACAGCACATGAGCCAT, which sensor-assay potency score (higher = more potent) (FLNC) is on record?
Its sensor-assay potency score (higher = more potent) is -1.71.

How did the sensor-assay potency score (higher = more potent) (FLNC) turn out when TTGAACTTGATGGAGACCTCAT was run?
The sensor-assay potency score (higher = more potent) was -0.144.

How did the sensor-assay potency score (higher = more potent) (FLNC) turn out when TGAGCCATCACCATTGTCCTGG was run?
The sensor-assay potency score (higher = more potent) was 0.0505.

How did the sensor-assay potency score (higher = more potent) (FMNL2) turn out when TTCTGCAATTAACTCTTGCTGC was run?
The sensor-assay potency score (higher = more potent) was -0.158.

Which sensor-assay potency score (higher = more potent) (FLNC) does the source give for TTTGATTTTGCTGAGGTCCAGC here?
The sensor-assay potency score (higher = more potent) was 0.0406.

How did the sensor-assay potency score (higher = more potent) (FMNL2) turn out when TTGAGTATTTGCATCTTTGTAG was run?
Its sensor-assay potency score (higher = more potent) is 0.305.

How did the sensor-assay potency score (higher = more potent) (FLG) turn out when TTCAGAACTAGATTCATGCCTT was run?
The sensor-assay potency score (higher = more potent) was 0.702.

How did the sensor-assay potency score (higher = more potent) (FMNL2) turn out when TAATTCTGCAATTAACTCTTGC was run?
The sensor-assay potency score (higher = more potent) was -0.103.

With TAGACTGTCTTTGAATTGCTTC as the sequence, how does the sensor-assay potency score (higher = more potent) (FMNL2) read?
Its sensor-assay potency score (higher = more potent) is 0.088.

For TAGGAGACAGCATAGGTGCGAT, which sensor-assay potency score (higher = more potent) (FLNC) is on record?
Its sensor-assay potency score (higher = more potent) is -0.825.

Which sensor-assay potency score (higher = more potent) (FMNL2) does the source give for TAGCTTTACATATTTCATCAGC here?
The sensor-assay potency score (higher = more potent) was -0.662.

TTGTCAGCAAACTTGATGTTGA was tested. Which sensor-assay potency score (higher = more potent) (FLNC) did it give?
The sensor-assay potency score (higher = more potent) was -0.54.

With TTATATGCTTTCACAAACCGGA as the sequence, how does the sensor-assay potency score (higher = more potent) (FMNL2) read?
Its sensor-assay potency score (higher = more potent) is -0.533.

Which sensor-assay potency score (higher = more potent) (FLNC) does the source give for TTGATGTCCACCTTGCTTGGGC here?
The sensor-assay potency score (higher = more potent) was 0.144.

With TAGAATGGCCACATAAACCTGG as the sequence, how does the sensor-assay potency score (higher = more potent) (FLG) read?
Its sensor-assay potency score (higher = more potent) is 0.301.

Which sensor-assay potency score (higher = more potent) (FPGS) does the source give for TTCTCTTGGAGGAAGACGTGGA here?
The sensor-assay potency score (higher = more potent) was 0.047.

How did the sensor-assay potency score (higher = more potent) (FXN) turn out when TTAAAAATCAGAACTTGGGGGC was run?
Its sensor-assay potency score (higher = more potent) is 0.521.

How did the sensor-assay potency score (higher = more potent) (FUT7) turn out when TAGCGGTCACAGATGGCACAGA was run?
Its sensor-assay potency score (higher = more potent) is -0.787.
